# Source: PubChem (National Center for Advancing Translational Sciences (NCATS))
# Vaccinia mCherry: qHTS for Stage-Specific Inhibitors of Vaccinia Orthopoxvirus: mCherry Reporter Primary qHTS; AID 720579, 2013; Potency, µM (doses to about 36.5 µM), inactives show top-dose activity change, negative = inhibition, most hits filed as inhibitors; hit rate 0.63% among 310,000; Vaccinia virus mCherry reporter infection, fluorescence; calls by dose curve; tested in A549 cells; further: nearly all actives have a fitted effect of over 35% in size
# VACV Venus inh: qHTS for Stage-Specific Inhibitors of Vaccinia Orthopoxvirus: Venus Reporter Primary qHTS. Potency, µM (series often up to 36.5 µM), inactives show at the highest dose activity change, negative = inhibition, hits mostly inhibitors. AID 720580, 2013. Vaccinia virus Venus reporter expression, fluorescence. hit rate 0.46% among 330,000; calls by dose curve; tested in A549 cells; further: nearly all actives have a fitted effect of over 30% in size
# HCV inh: qHTS Assay for Inhibitors of Hepatitis C Virus (HCV); Huh7.5.1 HCVcc-Cre infection, luciferase reporter, 44 h; Potency, µM (doses to about 41.8 µM), for inactives: at the top dose activity change, negative = inhibition, hits mostly inhibitors; hit rate 3.4% among 340,000; AID 651820, 2012; active means well fitted inhibition curve with a large enough effect; inconclusive means small, poorly fitted or top-dose-only effect, or another doubt; inactive means no such curve, though single readings can be large or run the other way
#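 Cells seeded at 1,000/well and cultured 4 h, then compounds added followed by HCVcc-Cre virus (~0.5 moi). After 44 h further culture, luciferase substrate was added, plates held 15 min at room temperature, and luminescence read for 15 sec.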
# Lassa entry inh: qHTS for Inhibitors of binding or entry into cells for Lassa Virus | Potency, µM (titrated, usually from 37.9 µM), for inactives: at the top dose activity change, negative = inhibition, most hits filed as inhibitors | AID 540256, 2011 | Lassa virus pseudotype entry inhibition, cell reporter | hit rate 1.2% among 300,000; calls by dose curve; tested in HEK293 cells; further: nearly all actives have a fitted effect of over 50% in size
# MARV entry inh: qHTS for inhibitors of binding or entry into cells for Marburg Virus; Marburg virus pseudotyped entry inhibition, cell reporter; Potency, µM (top dose mostly 37.8 µM), inactives show at the highest dose activity change, negative = inhibition, usual class: inhibitors; hit rate 1.8% among 300,000; AID 540276, 2011; calls by dose curve; tested in HEK293 cells
# Numbers without * were called inactive; i = inactive; ? = inconclusive; · = not tested or not shown; [ ] = remark or other dose. Compounds with a hit are over-represented: about 4.6% of the library has one in this group of screens. On the % scale 0 is the no-effect control and ±100 the full control effect; potency means the concentration at half of the fitted maximal effect.
SMILES,Vaccinia mCherry,VACV Venus inh,HCV inh,Lassa entry inh,MARV entry inh
C=CCc1cccc(/C=N/NC(=O)C(C)Nc2cccc(C)c2)c1O (stereo not drawn),?,-17%,?,11µM*,?
Cc1cc(OCc2nc(N)nc(N)c2-c2ccc(Cl)c(Cl)c2)ccc1[N+](=O)[O-],0.89µM*,1µM*,?,1µM*,?
COc1cc(SC)ccc1C(=O)Nc1ccccn1,-13%,-22%,?,?,?
O=C(c1cccc(S(=O)(=O)NCc2ccccc2)c1)N1CCN(Cc2ccccc2)CC1,·,-8%,-7%,-17%,14%
Cc1cc(C)c(S(=O)(=O)Nc2ccc3c4c(cccc24)CC3)c(C)c1,?,?,?,1µM*,?
O=S1(=O)CCOC[C@H](c2ccccc2)N1Cc1ccc(Cl)cc1Cl,i,-20%,·,·,·
O=C(NS(=O)(=O)c1ccc(NC(=O)C2CCCO2)cc1)c1ccccc1 (stereo not drawn),·,·,3%,-16%,-2%
CN(c1ccccc1)c1ccc(/C=C(\C#N)c2nnc3n2CCCCC3)cc1[N+](=O)[O-],-6%,12%,?,7.1µM*,?
COc1cc(=O)n2c(c1C(=O)N(C)Cc1nonc1C)CCN(Cc1ccccc1Cl)CC2,-7%,4%,·,·,·
CCCCCCCCNC(=S)NCCN1CCCCC1,·,·,?,?,15µM*
NC(=S)Cc1nc(-c2ccc(Cl)cc2)cs1,·,·,11µM*,·,·
FC(F)Sc1ccc(NC(=S)NC(c2ccccc2)c2ccccc2)cc1,·,·,?,?,18µM*
CN(Cc1cccc2cnccc12)C(=O)c1cc(COc2ccc(F)cc2F)on1,·,·,8.9µM*,·,·
CC(C)(CN1CCCC1)NS(=O)(=O)c1ccc(Cl)cc1,-18%,-6%,-8%,?,?
CN(C)c1ccc2c(c1)C(=NO)c1ccccc1-2,-21%,?,?,-3%,-10%
Cc1ccc(NC(=O)CSc2ccc(-c3ccccn3)nn2)cc1,?,?,?,?,-29%[46.1 µM]
COc1ccc(/C=N/Nc2nnc(C)n2N)cc1OC(C)=O,22µM*,?,16%,?,?
O=C(c1ccccc1)c1ccc2nc(N3CCN(c4ccc(F)cc4)CC3)c3nncn3c2c1,?,?,·,?,2%[46.1 µM]
Cc1nc(CC(=O)N2CCC(n3c(C4CCC4)nc4cccnc43)CC2)cs1,0%,-9%,·,·,·
CSc1ccc(/C=N/Nc2nc(C)cc(C)n2)cc1,i,-6%,3%,7.1µM*,4%
COc1cc(SC)ccc1C(=O)Nc1ncc(C)s1,·,·,?,?,1.5µM*
COc1ccc(CC(=O)NNC(=O)c2cnccn2)cc1,·,·,10%,2%,3%
Cc1ccc(Nc2c(-c3c[nH]c4ccccc34)nc3ccccn23)cc1,i,-11%,·,?,?
COc1cc(C(=O)Nc2ccc3c(c2)OCCO3)ccc1OC(C)C,·,-21%,13µM*,6%,0%
O=C(c1ccoc1)N1CCC2(CC1)Oc1ccc(Cl)cc1C(=O)C21CC(c2ccccc2)=NO1 (stereo not drawn),i,-21%,11µM*,·,·
SMILES,Vaccinia mCherry,VACV Venus inh,HCV inh,Lassa entry inh,MARV entry inh
O=C(Nc1ccccc1C(=O)O)c1ccc(NC(=O)C2CC2)cc1,-11%,1%,16%,?,5µM*
COCCCNC(=S)N1CCCN(c2nc3cc(C)c(C)cc3cc2C#N)CC1,-19%,-21%,22µM*,-20%[46.1 µM],-8%[46.1 µM]
N#C/C(=C/c1ccc(-c2cccc([N+](=O)[O-])c2)o1)C(=O)Nc1nc(-c2cccs2)cs1,-4%,-11%,-19%,0%[46.1 µM],?
Cc1[nH]c2ccc(C(=O)OCC(=O)NC3(C#N)CCCCC3)cc2c1C,-27%,?,?,6.3µM*,?
CCCC(=O)c1cc(-c2nc3ccccc3n2C)n(C)c1,i,-21%,22µM*,2%,10%[46.1 µM]
CCN(CC)C(=O)CSc1nc(-c2cccs2)cc(-c2cccs2)c1C#N,·,·,2.5µM*,18µM*,?
O=C(COc1ccc2ccccc2c1)Nc1ccc(O)c(-c2nc3ccccc3o2)c1,0%,-18%,·,·,·
Clc1cccc(-c2ccc(CNCCSc3nnnn3-c3ccccc3)o2)c1,-2%,-3%,·,3%[46.1 µM],-18%[46.1 µM]
